# Experimental data taken from PubChem BioAssay AID2283193 (EPA ToxCast).
# Results filed as inconclusive are left out. The source made the active and inactive calls. How the source made its calls: active means hit-call score of the fitted dose curve at least 0.9, where 1 is the maximum; inconclusive means response in the unintended direction; inactive means score below 0.9.
# Target: human Protein Kinase C, zeta (PKCz), PRKCZ (gene 5590) (UniProt Q05513)
# Test: NVS_ENZ_hPKCz: NovaScreen (NVS) Enzymatic Assay for human Protein Kinase C, zeta (PKCz)
# Experimental: NVS_ENZ_hPKCz is a biochemical, single-readout assay that uses extracted gene-proteins in a cell-free assay. Measurements were taken 1 hour after chemical dosing in a 384-well plate.NVS_ENZ_hPKCz is one of one assay component(s) measured or calculated from the NVS_ENZ_hPKCz assay. It is designed to make measurements of enzyme activity, a form of enzyme reporter, as detected with fluorescence intensity signals by Fluorescence and electrophoretic mobility shift technology.Data from the assay component NVS_ENZ_hPKCz was analyzed into 1 assay endpoint. This assay endpoint, NVS_ENZ_hPKCz, was analyzed in the positive analysis fitting direction relative to DMSO as the negative control and baseline of activity. Using a type of enzyme reporter, loss-of-signal activity can be used to understand changes in the enzymatic activity as they relate to the gene PRKCZ. Furthermore, this assay endpoint can be referred to as a primary readout, because this assay has produced multiple assay endpoints where this one serves a enzymatic activity function. To generalize the intended target to other relatable targets, this assay endpoint is annotated to the kinase intended target family, where the subfamily is serine/threonine kinase. […]
# human Protein Kinase C, zeta (PKCz), PRKCZ (gene 5590), sequence (Q05513 whole entry, looked up): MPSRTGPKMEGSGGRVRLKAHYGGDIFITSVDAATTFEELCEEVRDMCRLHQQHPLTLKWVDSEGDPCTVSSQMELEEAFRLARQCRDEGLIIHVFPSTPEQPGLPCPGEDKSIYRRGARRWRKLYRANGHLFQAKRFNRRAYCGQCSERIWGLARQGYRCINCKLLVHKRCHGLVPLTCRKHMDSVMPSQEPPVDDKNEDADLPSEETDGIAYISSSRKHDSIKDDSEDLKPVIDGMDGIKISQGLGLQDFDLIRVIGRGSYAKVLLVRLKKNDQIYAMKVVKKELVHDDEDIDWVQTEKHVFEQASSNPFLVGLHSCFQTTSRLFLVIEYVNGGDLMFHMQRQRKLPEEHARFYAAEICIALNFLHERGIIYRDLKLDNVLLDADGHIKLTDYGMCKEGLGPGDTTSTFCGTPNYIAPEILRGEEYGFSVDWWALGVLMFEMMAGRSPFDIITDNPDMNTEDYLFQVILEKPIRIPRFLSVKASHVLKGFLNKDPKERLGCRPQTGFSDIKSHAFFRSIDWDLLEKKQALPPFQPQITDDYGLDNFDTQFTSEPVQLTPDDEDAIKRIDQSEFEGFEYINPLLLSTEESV
smiles,measurement,value
CCCCC(CC)COC(=O)c1ccccc1C(=O)O (stereo unspecified),outcome,inactive
